An excerpt weighted towards active compounds, which were near 2.5% of everything screened.
Pol beta inh-1 – DNA polymerase beta (human) inhibition | Pol beta primer extension/strand displacement, fluorescence kinetic | Potency, µM (series often up to 114 µM), hits mostly inhibitors | 340,000 compounds, 1.3% hits | AID 485314
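Enzyme-only controls used 10 nM Pol beta; buffer lacking enzyme served as negative control. Compound preincubated 15 min, then 50 nM substrate added; 0 and 10 min reads at room temperature.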
POLI inh – blocks human DNA polymerase iota activity; Potency, µM (series often up to 115 µM), actives largely listed as inhibitors; Q9UNA4; Pol iota fluorescent replication assay, 10 min; 390,000 compounds, 1% hits
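Pol iota at 10 nM preincubated 15 min with compounds at room temperature; reaction started with fluorescent substrate, 50 nM final. Fluorescence read kinetically at 0 and 10 min; buffer-only wells as negative control.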
Pol kappa inh-1 – blocks human DNA polymerase kappa activity | 400,000 compounds, 0.53% hits | AID 588579 | Q9UBT6 | purified Pol kappa, fluorescent DNA synthesis assay, 10 min | Potency, µM (doses to about 107 µM), usual class: inhibitors
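Kinetic fluorescence readout at 0 and 10 min followed reaction start with substrate at 50 nM final. Beforehand, enzyme (10 nM Pol kappa) stood 15 min with compound at room temperature; buffer-only wells were negative controls.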
APE1 inh-1 – inhibitors of human APE1 endonuclease; P27695; Potency, µM (series often up to 65.8 µM), actives largely listed as inhibitors; recombinant APE1, TAMRA/BHQ-2 abasic DNA cleavage fluorescence; AID 2517; 350,000 compounds, 0.35% hits; further: nearly all actives have a fitted effect of over 55% in size
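0.75 nM APE1 + cpd, 15 min RT; start w/ 50 nM TAMRA/BHQ-2 THF-abasic dsDNA; kinetic fluor 525/598 nm ×3 reads @60 s; Δ(read3−read1); normalized to DMSO and NSC13755 control wells.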
L3MBTL1 block – L3MBTL1 (human) inhibition; AlphaScreen L3MBTL1–H3K9me1 peptide binding; 230,000 compounds, 0.66% hits; Potency, µM (doses to about 57.1 µM), hits mostly inhibitors; Q9Y468; further: nearly all actives have a fitted effect of over 60% in size
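AlphaScreen proximity signal between nickel-chelate acceptor and streptavidin donor beads (final 10 ug/mL) reports binding of 50 nM L3MBTL1 to 75 nM biotin-H3 K9me1 peptide; complex incubated with compounds 30 min at room temperature; cefsulodin titration as control.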
Pol eta inh-1 – DNA polymerase eta (human) inhibition; Potency, µM (doses to about 114 µM), most hits filed as inhibitors; Q9Y253; 390,000 compounds, 1.2% hits; recombinant Pol eta, fluorescent DNA replication assay; AID 588591
Target sequence (Q9Y253 whole entry, looked up): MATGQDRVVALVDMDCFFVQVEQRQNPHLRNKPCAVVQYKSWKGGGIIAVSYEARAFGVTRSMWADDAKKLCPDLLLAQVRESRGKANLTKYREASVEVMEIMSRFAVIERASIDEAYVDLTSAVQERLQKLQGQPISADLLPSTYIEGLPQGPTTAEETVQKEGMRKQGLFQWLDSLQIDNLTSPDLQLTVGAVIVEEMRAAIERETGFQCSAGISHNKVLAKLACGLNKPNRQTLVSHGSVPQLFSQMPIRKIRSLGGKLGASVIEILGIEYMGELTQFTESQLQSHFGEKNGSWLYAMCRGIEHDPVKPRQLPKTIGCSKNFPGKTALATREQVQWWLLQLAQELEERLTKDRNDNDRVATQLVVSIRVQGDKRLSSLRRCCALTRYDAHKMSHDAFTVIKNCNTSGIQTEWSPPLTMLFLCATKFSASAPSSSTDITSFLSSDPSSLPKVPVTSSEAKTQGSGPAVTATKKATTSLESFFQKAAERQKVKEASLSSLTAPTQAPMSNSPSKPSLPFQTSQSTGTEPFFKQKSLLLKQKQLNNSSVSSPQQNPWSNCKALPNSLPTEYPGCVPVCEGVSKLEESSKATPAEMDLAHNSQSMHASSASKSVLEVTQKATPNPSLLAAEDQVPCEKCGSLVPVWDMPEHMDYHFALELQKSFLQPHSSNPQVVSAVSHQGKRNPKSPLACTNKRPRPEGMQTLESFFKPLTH
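Fluorescent replication assay: 50 nM final substrate added after a 15 min room-temperature compound preincubation with 10 nM enzyme. Signal taken at 0 min and again at 10 min.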
DNA dye displace – DNA dye displacement counter-screen activity | AID 2564 | 480 compounds, 7% hits | shares compounds with APE1 inh-1 | DNA fluorescent dye displacement counterscreen, fluorescence | Potency, µM (titrated, usually from 28.5 µM), usual class: inhibitors;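 further: loss of thiazole orange fluorescence as the dye is displaced from duplex DNA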
EndoIV counter – blocks E. coli endonuclease IV DNA cleavage; shares compounds with APE1 inh-1; E. coli Endo IV, fluorogenic AP-site DNA cleavage; Potency, µM (doses to about 27.1 µM), most hits filed as inhibitors; 560 compounds, 4% hits
APE1 inh-2 – confirmation of inhibitors of human APE1 endonuclease; Potency, µM (series often up to 57.1 µM), usual class: inhibitors; 750 compounds, 44% hits; purified APE1, fluorogenic abasic-site DNA cleavage; shares compounds with APE1 inh-1; further: nearly all actives have a fitted effect of over 30% in size
APE1 FP – APE1 (human) DNA binding inhibition, fluorescence polarization. APE1 binding to TAMRA-labelled double-stranded DNA, fluorescence polarization displacement. 480 compounds, 7% hits. shares compounds with APE1 inh-1. Potency, µM (series often up to 28.5 µM), actives largely listed as inhibitors
Pol beta inh-2 – Inhibitors of human DNA polymerase beta, hit validation; shares compounds with Pol beta inh-1; Pol beta primer extension/strand displacement, fluorescence kinetic; Potency, µM, most hits filed as inhibitors; 250 compounds, 87% hits; calls by dose curve
Klenow counter – counter-screen for DNA polymerase beta inhibitors: Klenow fragment inhibition; Klenow exo- polymerase counter-screen, fluorescent DNA substrate; activity change, negative = inhibition, % at 57.1 µM; 250 tested, under 10 active; shares compounds with Pol beta inh-1; AID 540300
HIV RT counter – inhibits HIV-1 reverse transcriptase in counter-screen. 250 tested, under 10 active. HIV-1 RT polymerase activity, counter-screen. shares compounds with Pol beta inh-1. AID 540301. activity % (negative = inhibition, positive = activation), % at 57.1 µM
POLB valid – validation of human DNA polymerase beta inhibitors | inhibition, % at 10 µM | radiolabeled primer extension gel assay, phosphorimager | 110 compounds, 91% hits | shares compounds with Pol beta inh-1;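 active means inhibition at 10 µM of 30% or more; inconclusive means no clear call, values can overlap the other calls; inactive means inhibition at 10 µM under 30%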
PGK validate – validation of Trypanosoma brucei phosphoglycerate kinase inhibitors; shares compounds with Pol kappa inh-1; TbPGK coupled GAPDH assay, Kinase-Glo luminescence; Potency, µM (doses to about 57.5 µM), actives largely listed as inhibitors; 500 compounds, 79% hits; AID 686980; further: nearly all actives have a fitted effect of over 65% in size
POLI cherry-pick – Human Pol iota inhibitor confirmatory assay. shares compounds with Pol kappa inh-1. Pol iota primer extension, TAMRA/BHQ fluorescence. Potency, µM, usual class: inhibitors. 1,500 compounds, 77% hits
GALK inh confirm – galactokinase (human) inhibition, confirmation; shares compounds with Pol eta inh-1; purified GALK, Kinase-Glo ATP depletion luminescence; Potency, µM (top dose mostly 115 µM), actives largely listed as inhibitors; 150 compounds, 70% hits
GALK redox cs – redox cycling activity in phenol red-HRP assay; Phenol red-HRP H2O2 redox cycling, absorbance 600 nm; AID 2035; 150 compounds, 40% hits; shares compounds with Pol eta inh-1; Potency, µM (top dose mostly 115 µM), usual class: inhibitors
HEK293 viability – counter-screen for GALK inhibitors: HEK293 cell cytotoxicity; shares compounds with Pol eta inh-1; HEK-293 viability, ATP luminescence (CellTiter-Glo), 24/48 h; Potency, µM (series often up to 46.1 µM), actives largely listed as inhibitors; 170 compounds, 10% hits; AID 2547
Pol kappa inh-2 – confirmation of human DNA polymerase kappa inhibitors. shares compounds with Pol eta inh-1. Potency, µM, most hits filed as inhibitors. 920 compounds, 76% hits. purified Pol-kappa, fluorescent strand-displacement substrate
Pol eta inh-2 – confirmation of human DNA polymerase eta inhibitors; 2,600 compounds, 64% hits; Potency, µM, usual class: inhibitors; Pol eta primer extension, TAMRA/BHQ fluorescence, 10 min; shares compounds with Pol eta inh-1
Hits are given with their value; 0 = inactive; ? = inconclusive; - = no result given; [ ] = another dose, or the depositor's remark. Unless noted, the call rests on the fitted dose curve; in most records, active means well fitted curve in the direction sought with a large enough effect; inconclusive means small, poorly fitted or top-dose-only effect, or another doubt; inactive means no such curve, though single readings can be large; an effect the other way counts as inactive or inconclusive.

SMILES	Pol beta inh-1	POLI inh	Pol kappa inh-1	APE1 inh-1	L3MBTL1 block	Pol eta inh-1	DNA dye displace	EndoIV counter	APE1 inh-2	APE1 FP	POLI cherry-pick	Pol eta inh-2	others
O=C(O)CC(CC(=O)O)c1ccc2c(c1)OCO2	-	?	0	-	-	-	-	-	-	-	-	-
CCOC(=O)C1CCc2sc(N)c(C#N)c21 (stereo not drawn)	0	0	0	?	0[11.4 µM]	0	0	0	0	?	-	-
O=C(c1ccc2nc(-c3ccco3)c(-c3ccco3)nc2c1)N1CCN(c2ncccn2)CC1	40µM	?	?	?	0	?	?	0	?	0	-	?
CCOc1ccc2ncc3c(-c4cccc(OC)c4)nn(-c4ccccc4)c3c2c1	0	0	0	-	-	?	-	-	-	-	-	-
CCOC(=O)C1CCCN(Cc2cn3c(-c4cccc(Br)c4)nnc3s2)C1 (stereo not drawn)	0	0	0	-	-	0	-	-	-	-	-	-
COc1cccc2c(SCC(=O)N/N=C/c3ccc(O)c(O)c3)cc(C)nc12	2µM	11µM	13µM	8.9µM	0	7.9µM	0	0	5µM	0	30	19
CCN(CC(=O)Nc1ccc(NC(C)=O)cc1)C(=O)CSc1ncnc2sc(C)c(C)c12	-	?	0	0	0	?	-	-	-	-	-	?
Cc1ccc(C(=O)O)cc1-c1ccc(/C=C2/NC(=O)N(c3ccccc3)C2=O)o1	5.6µM	14µM	22µM	11µM	-	2.8µM	0	0	?	0	19	30	Pol kappa inh-2=19
Cc1nnc(NC(=O)CCSCCC(=O)Nc2nnc(C)s2)s1	28µM	18µM	79µM	?	?	3.2µM	-	-	40µM	-	42	27	Pol kappa inh-2=21
O=c1cc(-c2ccc(O)cc2)oc2c(O)c(O)c(O)c(O)c12	2.2µM	10µM	10µM	4.5µM	3.2µM	1.6µM	0	0	0.5µM	0	7.5	5.4	PGK validate=0.92µM;Pol kappa inh-2=4.7
COc1cccc(N2CC(C(=O)Nc3nnc(SCc4ccccn4)s3)CC2=O)c1 (stereo not drawn)	0	0	0	0	0	0	-	-	-	-	-	-
Cc1cc2nc(-c3ccc(SCc4ccc(C(=O)O)cc4)nc3)[nH]c2cc1C	22µM	?	0	0	0	28µM	-	-	40µM	-	-	38
O=C(O)c1ccc(-c2ccc(/C=C3\NC(=O)N(Cc4ccc(Cl)cc4)C3=O)o2)cc1	0	28µM	?	0	?	22µM	-	-	?	-	38	27
O=C(CCc1n[nH]c(=O)[nH]c1=O)N/N=C/c1ccco1	10µM	25µM	?	20µM	0	?	0	0	18µM	?	?	76	PGK validate=21µM
O=c1cc(-c2ccc(O)c(O)c2)oc2cc(O)c(C3OC(CO)C(O)C(O)C3O)c(O)c12 (stereo not drawn)	4.5µM	10µM	20µM	7.9µM	16µM	3.2µM	?	0	3.2µM	0	42	19
Cc1ccc(NC(=O)CSc2nnc(-c3cccc([S+](=O)([O-])N4CCCC4)c3)n2-c2c(C)cccc2C)cc1	-	-	-	0	-	-	-	-	-	-	-	-
COc1cc(/C=C(\C#N)C(=O)c2ccc(O)c(O)c2)cc(I)c1O	0.6µM	0.89µM	0.42µM	6µM	0.32µM	0.89µM	-	0	?	-	6.7	5.4	PGK validate=3.7µM;Pol kappa inh-2=2.4
O=c1c(O)cc(C2Oc3cc(O)cc(O)c3CC2O)cc2c(C3Oc4cc(O)cc(O)c4CC3O)cc(O)c(O)c12 (stereo not drawn)	-	-	0.71µM	0.5µM	-	-	-	?	2.5µM	-	-	-	GALK inh confirm=5.3µM;GALK redox cs=5.3µM;HEK293 viability=0
O=C(Nc1ccc2nc(SCCOc3ccccc3)sc2c1)c1cccs1	?	0	0	-	-	0	-	-	-	-	-	-
S=c1[nH]nc(-c2cc(-c3ccccc3)n[nH]2)n1/N=C/C=C/c1ccccc1	?	0	0	0	0	0	-	-	-	-	-	-
COc1ccccc1NS(=O)(=O)c1cccc(C(=O)NCC(c2cccs2)N2CCOCC2)c1 (stereo not drawn)	-	0	0	0	0	0	-	-	-	-	-	-
